PubChem BioAssay (EPA / NIEHS)
“And” between values parts separate entries of the source, which are not always exact repeats. Equal entries are not always repeated. Records with an inconclusive call do not appear. Some compounds were tested as several samples or in several runs, with calls that do not always agree. The source made the active and inactive calls. How the source made its calls, unless noted: active means hit-call score of the fitted dose curve at least 0.9, where 1 is the maximum; inactive means score below 0.9.

Tests used:
[1] = BSK_LPS_PGE2: BioMAP Diversity Plus: LPS Assay for Prostaglandin E2 (PGE2) Biomarker Activity (AID 2283082); details: primary human HUVEC with PBMC; actives raise or lower the signal
In short: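 Compounds were added to the LPS co-culture of endothelium and PBMC, and PGE2 was measured by ELISA after 24 h. Responses in either direction were fitted with DMSO as baseline.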

[2] = read-out: Macrophage colony-stimulating factor (MCSF), CSF1 (gene 1435); assay: BSK_LPS_MCSF: BioMAP Diversity Plus: LPS Assay for Macrophage colony-stimulating factor (MCSF) Biomarker Activity (AID 2283083); details: primary human HUVEC with PBMC; actives raise or lower the signal
In short: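 HUVEC + PBMC co-culture (human primary), 24 h post-dose; M-CSF by ELISA; gain/loss of signal fitted bidirectionally vs DMSO baseline.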

[3] = read-out: Tissue Factor, F3 (gene 2152); assay: BSK_LPS_TissueFactor: BioMAP Diversity Plus: LPS Assay for Tissue Factor Biomarker Activity (AID 2283084); details: primary human HUVEC with PBMC; actives raise or lower the signal
In short: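 HUVEC/PBMC co-culture, LPS-activated; CD142 ELISA read 24 h post-dose; bidirectional curve fit vs DMSO negative control.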

[4] = read-out: Tumor necrosis factor (Homo sapiens) (UniProt P01375); assay: BSK_LPS_TNFa: BioMAP Diversity Plus: LPS Assay for Tumour Necrosis Factor alpha (TNFa) Biomarker Activity (AID 2283085); details: primary human HUVEC with PBMC; actives raise or lower the signal;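 on AC50: TNFa protein level quantified by ELISA in the co-culture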
In short: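 Cells (umbilical vein endothelium plus peripheral blood mononuclear cells) were dosed with chemical, incubated 24 h, then TNFa was quantified by ELISA; values derive from bidirectional fitting with DMSO as baseline.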

[5] = read-out: Vascular cell adhesion molecule 1 (VCAM1), VCAM1 (gene 7412); assay: BSK_LPS_VCAM1: BioMAP Diversity Plus: LPS Assay for Vascular cell adhesion molecule 1 (VCAM1) Biomarker Activity (AID 2283086); details: primary human HUVEC with PBMC; actives raise or lower the signal
In short: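 Cells are dosed in an LPS-stimulated endothelial/mononuclear co-culture and, after 24 h, VCAM-1 is quantified by ELISA. Activity in either direction is fitted relative to the DMSO negative control.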

CD38, CD38 (gene 952) = assay: BSK_SAg_CD38: BioMAP Diversity Plus: SAg Assay for CD38 Biomarker Activity (AID 2283087); details: primary human HUVEC with PBMC; actives raise or lower the signal
In short: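 CD38 quantified by ELISA (fluorescence) in a superantigen-activated endothelial cell–PBMC co-culture at 24 h post-dose. Activity fitted in both directions relative to DMSO; parallel SRB and Alamar Blue cytotoxicity read-outs.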

CD40, CD40 (gene 958) = assay: BSK_SAg_CD40: BioMAP Diversity Plus: SAg Assay for CD40 Biomarker Activity (AID 2283088); details: primary human HUVEC with PBMC; actives raise or lower the signal
In short: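 HUVEC/PBMC co-culture, 24 h post-dose; CD40 by ELISA, fluorescence intensity; bidirectional fit vs DMSO negative control.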

CD69, CD69 (gene 969) = assay: BSK_SAg_CD69: BioMAP Diversity Plus: SAg Assay for CD69 Biomarker Activity (AID 2283089); details: primary human HUVEC with PBMC; actives raise or lower the signal;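 on AC50: cell surface CD69 protein quantified by ELISA with fluorescence detection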
In short: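 Endothelial/PBMC co-culture; chemical added; 24 h incubation; CD69 ELISA with fluorescence detection; bidirectional fit vs DMSO.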

[6] = read-out: Monocyte Chemoattractant Protein-1 (MCP1), CCL2 (gene 6347); assay: BSK_SAg_MCP1: BioMAP Diversity Plus: SAg Assay for Monocyte Chemoattractant Protein-1 (MCP1) Biomarker Activity (AID 2283090); details: primary human HUVEC with PBMC; actives raise or lower the signal
In short: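 Values derive from bidirectional fitting of ELISA-measured MCP1 against DMSO controls. Readings were taken 24 h after dosing human vascular endothelial cells co-cultured with peripheral blood mononuclear cells under superantigen stimulation.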

[7] = read-out: E-selectin (Homo sapiens) (UniProt P16581); assay: BSK_SAg_Eselectin: BioMAP Diversity Plus: SAg Assay for Eselectin Biomarker Activity (AID 2283091); details: primary human HUVEC with PBMC; actives raise or lower the signal
In short: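 E-selectin ELISA readout at 24 h post-dosing in human umbilical vein endothelial cell/PBMC co-culture; gain or loss of signal fitted relative to DMSO baseline.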

[8] = read-out: Monokine induced gamma interferon (MIG), CXCL9 (gene 4283); assay: BSK_SAg_MIG: BioMAP Diversity Plus: SAg Assay for Monokine induced gamma interferon (MIG) Biomarker Activity (AID 2283092); details: primary human HUVEC with PBMC; actives raise or lower the signal
In short: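 Measures CXCL9 protein by ELISA in a human vascular primary-cell co-culture (umbilical vein endothelium with PBMC) 24 h after chemical addition. Activity is scored up or down from the DMSO control.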

[9] = BSK_SAg_PBMCCytotoxicity: PBMC Cytotoxicity Assessment in the BioMAP Diversity Plus: SAg Assay (AID 2283093); details: primary human HUVEC with PBMC;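 further: fitted both ways against DMSO so a hit may be loss or gain of signal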;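 on AC50: PBMC superantigen activated with SEB plus TSST-1 one hour after compound addition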
In short: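 PBMC viability by Alamar Blue reduction, fluorescence read at 546/580 nm after 6 h dye exposure. Cells were dosed 1 h before SEB plus TSST-1 activation (20 ng/mL final each), then held 90 h; endothelial/PBMC human co-culture.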

[10] = read-out: Interleukin-8 (IL8), CXCL8 (gene 3576); assay: BSK_SAg_IL8: BioMAP Diversity Plus: SAg Assay for Interleukin-8 (IL8) Biomarker Activity (AID 2283094); details: primary human HUVEC with PBMC; actives raise or lower the signal
In short: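 Chemicals were dosed onto a human endothelial–PBMC co-culture, and IL-8 was quantified by ELISA after 24 h. Both increases and decreases were fitted relative to DMSO.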

[11] = BSK_SAg_SRB: Viability Assessment in the BioMAP Diversity Plus: SAg Assay (AID 2283096); details: primary human HUVEC with PBMC;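 further: cells read one day after compound addition; hits may be either gain or loss of signal compared with DMSO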
In short: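 Compounds were added to a human vascular co-culture of umbilical vein endothelium and PBMC. After 24 h, parallel cultures were fixed with 10% TCA, stained with 0.1% sulforhodamine B and read at 560 nm. Gain or loss of signal was fitted relative to DMSO.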

[12] = BSK_SAg_Proliferation: Cell Proliferation Assessment in the BioMAP Diversity Plus: SAg Assay (AID 2283095); details: primary human HUVEC with PBMC;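 further: relative cell number as total protein by SRB absorbance in sub-confluent culture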
In short: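 Absorbance of sulforhodamine B at 560 nm reports total protein in a human vascular endothelial/PBMC co-culture after 96 h chemical exposure. Gain or loss of signal is fitted in both directions against DMSO.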

[13] = molecular target: human CYP2D6, CYP2D6 (gene 1565) (UniProt P10635); assay: NVS_ADME_hCYP2D6: NovaScreen (NVS) CYP450-related Enzyme Activity (ADME) Assay for human CYP2D6 (AID 2283107; active means hit-call score of the fitted dose curve at least 0.9, where 1 is the maximum)
Chain of human CYP2D6, CYP2D6 (gene 1565) (P10635 whole entry, looked up): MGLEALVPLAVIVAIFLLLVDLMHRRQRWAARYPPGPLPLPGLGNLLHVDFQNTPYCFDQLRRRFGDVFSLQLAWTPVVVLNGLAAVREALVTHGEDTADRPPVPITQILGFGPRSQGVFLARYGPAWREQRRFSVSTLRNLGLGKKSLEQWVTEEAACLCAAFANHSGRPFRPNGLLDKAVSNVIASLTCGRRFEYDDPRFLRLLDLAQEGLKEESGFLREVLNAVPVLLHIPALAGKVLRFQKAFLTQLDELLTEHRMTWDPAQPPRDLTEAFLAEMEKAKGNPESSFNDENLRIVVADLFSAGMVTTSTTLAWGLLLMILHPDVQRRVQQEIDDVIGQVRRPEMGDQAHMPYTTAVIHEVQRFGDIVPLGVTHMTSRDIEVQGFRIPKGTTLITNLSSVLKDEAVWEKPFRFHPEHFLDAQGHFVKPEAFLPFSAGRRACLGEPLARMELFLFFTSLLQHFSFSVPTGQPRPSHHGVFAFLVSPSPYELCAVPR
In short: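 Fluorescence intensity read 1 h post-dosing; insect-cell-expressed recombinant protein with fluorogenic substrate, no cells. Activity is scored as signal loss relative to acetonitrile baseline, first at a single 10 uM concentration in duplicate, then as concentration series for confirmed actives.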

[14] = molecular target: human CYP2C9, CYP2C9 (gene 1559) (UniProt P11712); assay: NVS_ADME_hCYP2C9: NovaScreen (NVS) CYP450-related Enzyme Activity (ADME) Assay for human CYP2C9 (AID 2283108; active means hit-call score of the fitted dose curve at least 0.9, where 1 is the maximum)
Chain of human CYP2C9, CYP2C9 (gene 1559) (P11712 whole entry, looked up): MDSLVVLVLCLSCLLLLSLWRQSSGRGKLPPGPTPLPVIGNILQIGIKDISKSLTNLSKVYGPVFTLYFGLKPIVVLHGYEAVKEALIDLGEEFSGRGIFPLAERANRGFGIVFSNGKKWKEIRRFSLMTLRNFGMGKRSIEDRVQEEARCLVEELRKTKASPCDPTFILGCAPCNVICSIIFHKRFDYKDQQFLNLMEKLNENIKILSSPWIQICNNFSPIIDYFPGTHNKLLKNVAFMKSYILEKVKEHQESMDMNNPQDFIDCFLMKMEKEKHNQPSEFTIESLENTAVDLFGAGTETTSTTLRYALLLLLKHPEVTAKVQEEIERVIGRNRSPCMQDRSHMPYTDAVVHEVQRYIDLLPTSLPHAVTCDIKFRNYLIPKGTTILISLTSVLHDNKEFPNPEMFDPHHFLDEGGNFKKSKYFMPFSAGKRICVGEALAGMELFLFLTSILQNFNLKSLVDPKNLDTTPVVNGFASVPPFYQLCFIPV
In short: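 Recombinant human CYP2C9 expressed in SF9 cells, fluorogenic substrate, fluorescence read 0.75 h after dosing. Chemicals first run in duplicate at 10 uM, with actives followed in concentration series; loss of signal versus acetonitrile baseline.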

Measured: AC50

Chain of E-selectin (Homo sapiens) (P16581 whole entry, looked up): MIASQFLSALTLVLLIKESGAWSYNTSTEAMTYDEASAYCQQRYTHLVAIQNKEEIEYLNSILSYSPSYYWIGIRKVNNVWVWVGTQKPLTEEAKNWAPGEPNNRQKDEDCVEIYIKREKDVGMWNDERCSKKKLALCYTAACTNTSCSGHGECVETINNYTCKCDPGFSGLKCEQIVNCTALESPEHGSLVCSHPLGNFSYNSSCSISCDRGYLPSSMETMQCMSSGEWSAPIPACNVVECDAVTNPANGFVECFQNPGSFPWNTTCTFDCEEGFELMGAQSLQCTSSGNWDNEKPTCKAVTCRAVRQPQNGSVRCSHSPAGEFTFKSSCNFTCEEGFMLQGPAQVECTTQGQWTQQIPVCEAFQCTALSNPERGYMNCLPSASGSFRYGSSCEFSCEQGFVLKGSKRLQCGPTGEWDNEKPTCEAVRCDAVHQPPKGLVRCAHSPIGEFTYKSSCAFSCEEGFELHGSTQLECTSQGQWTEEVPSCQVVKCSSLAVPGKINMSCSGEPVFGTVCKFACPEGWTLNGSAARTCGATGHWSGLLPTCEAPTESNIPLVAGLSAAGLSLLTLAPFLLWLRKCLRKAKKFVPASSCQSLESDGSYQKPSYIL
Chain of Tumor necrosis factor (Homo sapiens) (P01375 whole entry, looked up): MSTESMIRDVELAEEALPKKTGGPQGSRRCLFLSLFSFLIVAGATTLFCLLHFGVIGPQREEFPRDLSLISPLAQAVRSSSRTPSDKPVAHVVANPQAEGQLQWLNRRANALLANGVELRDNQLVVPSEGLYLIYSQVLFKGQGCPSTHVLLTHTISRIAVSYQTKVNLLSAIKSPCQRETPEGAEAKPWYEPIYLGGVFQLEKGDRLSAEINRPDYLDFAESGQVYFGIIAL

Cc1cc(O)c(C(C)(C)C)cc1C(C)(C)C
active: [2] 5.29 µM | [3] 5.3 µM | [4] 9.79 µM | [5] 5.9 µM | CD38, CD38 (gene 952) 10.1 µM | CD40, CD40 (gene 958) 5.09 µM | CD69, CD69 (gene 969) 5.18 µM | [6] 7.3 µM | [7] 5.34 µM | [8] 10.2 µM | [9] 3.79 µM | [10] 5.33 µM | [11] 6.3 µM
inactive: [1]

OCC(O)CC(F)(F)C(F)(F)C(F)(F)C(F)(F)C(F)(F)C(F)(F)C(F)(F)C(F)(F)F (centres undefined)
not listed: [13] | [14]
inactive: all other assays above

CNS(=O)(=O)C(F)(F)C(F)(F)C(F)(F)C(F)(F)C(F)(F)C(F)(F)C(F)(F)C(F)(F)F
not listed: [12] | [13] | [14]
inactive: all other assays above

C=CC(=O)OCC(F)(F)C(F)(F)C(F)(F)C(F)(F)C(F)(F)C(F)(F)C(F)(F)C(F)F
inactive: [2] | [3] | [4] | [5] | CD38, CD38 (gene 952) | CD40, CD40 (gene 958) | CD69, CD69 (gene 969) | [6] | [7] | [8] | [10] | [11]
active: CD40, CD40 (gene 958) 18.1 µM | [7] 30 µM | [9] 26.8 µM and 16.6 µM | [10] 20.8 µM | [12] 36.8 µM and 27.1 µM

NCC(F)(F)C(F)(F)C(F)(F)C(F)(F)C(F)(F)C(F)(F)F
not listed: [12] | [13] | [14]
inactive: all other assays above

CCN(CCO)S(=O)(=O)C(F)(F)C(F)(F)C(F)(F)C(F)(F)C(F)(F)C(F)(F)C(F)(F)C(F)(F)F
inactive: [2] | [4] | CD69, CD69 (gene 969) | [7] | [8] | [10]
active: [2] 7.7 µM | [3] 10.8 µM and 15 µM | [5] 30 µM and 35.9 µM | CD38, CD38 (gene 952) 35.9 µM and 29.9 µM | CD40, CD40 (gene 958) 22.8 µM and 46 µM | CD69, CD69 (gene 969) 9.85 µM | [6] 18.8 µM and 18.3 µM | [9] 39.9 µM and 22.9 µM | [12] 23.6 µM and 18.6 µM | [11] 30 µM and 27.9 µM

O=C(Cl)C(F)(F)C(F)(F)C(F)(F)C(F)(F)C(F)(F)C(F)(F)F
not listed: [12] | [13] | [14]
inactive: all other assays above

O=C(O)C(F)(F)C(F)(F)C(F)(F)C(F)(F)C(F)(F)C(F)(F)C(F)F
not listed: [12] | [13] | [14]
inactive: all other assays above

NC(=O)C(F)(F)C(F)(F)C(F)(F)C(F)(F)C(N)=O
active: [2] 0.393 µM
inactive: [2] | [3] | [4] | [5] | CD38, CD38 (gene 952) | CD40, CD40 (gene 958) | CD69, CD69 (gene 969) | [6] | [7] | [8] | [9] | [10] | [11]

C[C@]12CC[C@H]3C(=CCc4cc(O)ccc43)[C@@H]1CCC2=O
not listed: [14]
inactive: all other assays above

FC(F)(F)C(F)(F)C(F)(F)C(F)(F)C(F)(F)C(F)(F)CC[Si](Cl)(Cl)Cl
not listed: [1] | [12] | [13] | [14]
inactive: all other assays above

CCN(CC)c1ccc(C=O)c(O)c1
not listed: [1] | [12] | [13] | [14]
inactive: all other assays above

CCN=C1C=CC(=C(c2ccc(N(CC)CC)cc2)c2ccc(N(CC)CC)cc2)c2ccccc21
active: [2] 1.72 µM and 1.53 µM | [3] 1.6 µM and 1.55 µM | [4] 501 nM and 519 nM | [5] 1.42 µM and 1.55 µM | CD38, CD38 (gene 952) 713 nM and 470 nM | CD40, CD40 (gene 958) 1.69 µM and 1.51 µM | CD69, CD69 (gene 969) 1.34 µM and 765 nM | [6] 762 nM and 1.25 µM | [7] 1.45 µM and 1.11 µM | [8] 1.82 µM and 1.55 µM | [9] 2.52 µM and 2.57 µM | [10] 1.47 µM and 1.15 µM | [11] 1.78 µM and 2.37 µM

CC(C)=CCCC(C)O (centres undefined)
inactive: [13] | [14]
